Results filed as inconclusive are left out. Calls of active or inactive are those of the source.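 How the source made its calls: active means every repeat run fits a falling-signal curve with half-maximal potency within ten times top tested dose; inconclusive means runs disagree, or flat moderate drop, or poor fit; inactive means every run inactive, including signal moving upward.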
Experiment: inhibition of ADP-Glo detection reagents, dose response, artefact control for CDK5 inhibitor project, biochemical, luminescence, cherry-picked samples, set 2 (AID 504546)
Details: ADP-Glo detection reagent counter screen, 5 uM ADP; series mostly up to 30 µM

Row | Compound | outcome
1 | CC(C)n1cnc2c(Nc3ccc(F)c(Cl)c3)nc(NCCO)nc21 | inactive
2 | O=C(c1ccc2c(c1)OCO2)N1CCN(c2ccccn2)CC1 | inactive
3 | COc1ccc(Nc2nccc(-c3cccc(N)c3)n2)cc1 | inactive
4 | COc1ccc(Nc2nc(N)c(C(=O)c3ccc(OC)cc3)s2)cc1 | inactive
5 | O=C(O)CCC(=O)NCCn1c(-c2ccccc2)csc1=Nc1ccccc1 | inactive
6 | CC(C)(C)c1ccc(C(=O)O/N=C(\N)c2ccccn2)cc1 | inactive
7 | O=C(Cc1ccc(O)cc1)NCCNC(=S)NCc1ccccc1 | inactive
8 | Oc1cccc(C=NNc2ccccn2)c1 | inactive
9 | COc1cccc(C(=O)c2sc(NC(C)C)nc2N)c1 | inactive
10 | COc1ccc2nc3c(cc2c1)c(NC(=O)c1cccs1)nn3CC(C)C | inactive
11 | Cc1cccc(/N=C/c2c(O)ccc3oc4c(c23)CCCC4)n1 | inactive
12 | CCNc1nc(Nc2ccc(C)c(Cl)c2)c2cnn(C)c2n1 | inactive
13 | O=C1Nc2cc(C(=O)N3CCC(N4CCCCC4)CC3)ccc2S/C1=C\c1ccccc1 | inactive
14 | Clc1cccc(Cl)c1/C=N/Nc1c(Cl)cncc1Cl | inactive
15 | Cc1nn(-c2nccs2)c2c1C(=O)CC(C)(C)C2Br (stereo not given) | inactive

— PubChem BioAssay AID504546 (Broad Institute, 2011)
